Reference: PubChem BioAssay AID1159580 (chemical genetic matrix, 2015)
Out of some 5,500 compounds screened, about 2,000 (36%) were called active. Another 18% or so got no clear call; they are omitted. Some of the results follow. A number with no mark means an inactive call. No stated cut-off is given here; in the data, active means normalized growth mostly below about 0.91 (no sharp cut-off); inconclusive means no clear call, values can overlap the other calls; inactive means mostly above about 0.92.

Test: chemical genetic growth profiling, strain panel (AID 1159580);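 further: tested at 20 µM; growth read once vehicle control cultures reached saturation at 30 °C; 1 = growth at the plate median or of vehicle wells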
Settings: growth OD
[1] = S. cerevisiae deletion strains, locus YGR229C, strain SMI1, stronger effect = lower value
[2] = S. cerevisiae deletion strains, locus YMR307W, strain GAS1, stronger effect = lower value
[3] = S. cerevisiae deletion strains, locus YNL153C, strain GIM3, stronger effect = lower value

Structure (SMILES): Nc1nc2c(nc(Br)n2C2OC3COP(=O)(O)O[C@@H]3C2O)c(=O)[nH]1 (stereo not given in full)
- normalized growth (S. cerevisiae deletion strains, locus YAL040C, strain CLN3, stronger effect = lower value): 0.947
- normalized growth (S. cerevisiae deletion strains, locus YDR363W, strain ESC2, stronger effect = lower value): 0.993
- normalized growth (S. cerevisiae deletion strains, locus YER002W, strain NOP16, stronger effect = lower value): 1.02
- normalized growth [1]: 1.02
- normalized growth [2]: 0.998
- normalized growth [3]: 1.05
- normalized growth (S. cerevisiae deletion strains, locus YNL175C, strain NOP13, stronger effect = lower value): 1.02
- normalized growth (S. cerevisiae deletion strains, locus YNL197C, strain WHI3, stronger effect = lower value): 1.01
- normalized growth (S. cerevisiae deletion strains, locus YNL224C, strain SQS1, stronger effect = lower value): 1.02
- normalized growth (S. cerevisiae deletion strains, locus YOR083W, strain WHI5 (second series), stronger effect = lower value): 1.02

Structure (SMILES): COc1cc(OC)cc(OC)c1
- normalized growth (S. cerevisiae deletion strains, locus YAL013W, strain DEP1, stronger effect = lower value): 1.01
- normalized growth (S. cerevisiae deletion strains, locus YBR021W, strain FUR4, stronger effect = lower value): 1.02
- normalized growth (S. cerevisiae deletion strains, locus YBR229C, strain ROT2, stronger effect = lower value): 1.01
- normalized growth (S. cerevisiae deletion strains, locus YCL029C, strain bik1, stronger effect = lower value): 0.743 (active)
- normalized growth (S. cerevisiae deletion strains, locus YDL035C, strain GPR1, stronger effect = lower value): 1.02
- normalized growth (S. cerevisiae deletion strains, locus YDL074C, strain BRE1, stronger effect = lower value): 1.01
- normalized growth (S. cerevisiae deletion strains, locus YDL101C, strain DUN1, stronger effect = lower value): 1
- normalized growth (S. cerevisiae deletion strains, locus YDL134C, strain PPH21, stronger effect = lower value): 1
- normalized growth (S. cerevisiae deletion strains, locus YDL185W, strain tfp1, stronger effect = lower value): 0.982
- normalized growth (S. cerevisiae deletion strains, locus YDL192W, strain arf1, stronger effect = lower value): 0.102 (active)
- normalized growth (S. cerevisiae deletion strains, locus YDR101C, strain arx1, stronger effect = lower value): 0.529 (active)
- normalized growth (S. cerevisiae deletion strains, locus YDR150W, strain NUM1, stronger effect = lower value): 1.01
- normalized growth (S. cerevisiae deletion strains, locus YDR162C, strain NBP2, stronger effect = lower value): 1.02
- normalized growth (S. cerevisiae deletion strains, locus YDR318W, strain mcm21, stronger effect = lower value): 0.0697 (active)
- normalized growth (S. cerevisiae deletion strains, locus YDR388W, stronger effect = lower value): 0.0643 (active)
- normalized growth (S. cerevisiae deletion strains, locus YDR502C, strain sam2, stronger effect = lower value): 0.159 (active)
- normalized growth (S. cerevisiae deletion strains, locus YEL061C, strain CIN8, stronger effect = lower value): 1
- normalized growth (S. cerevisiae deletion strains, locus YER110C, stronger effect = lower value): 0.305 (active)
- normalized growth (S. cerevisiae deletion strains, locus YER155C, strain BEM2, stronger effect = lower value): 1.01
- normalized growth (S. cerevisiae deletion strains, locus YER167W, strain BCK2, stronger effect = lower value): 1.01
- normalized growth (S. cerevisiae deletion strains, locus YGL078C, strain dbp3, stronger effect = lower value): 0.299 (active)
- normalized growth (S. cerevisiae deletion strains, locus YGL086W, strain mad1, stronger effect = lower value): 0.0586 (active)
- normalized growth (S. cerevisiae deletion strains, locus YGL248W, strain PDE1, stronger effect = lower value): 1.01
- normalized growth (S. cerevisiae deletion strains, locus YGR078C, strain PAC10, stronger effect = lower value): 1.01
- normalized growth (S. cerevisiae deletion strains, locus YGR135W, strain pre9, stronger effect = lower value): 0.0735 (active)
- normalized growth [1]: 1
- normalized growth (S. cerevisiae deletion strains, locus YGR252W, strain gcn5, stronger effect = lower value): 0.24 (active)
- normalized growth (S. cerevisiae deletion strains, locus YHR030C, strain SLT2, stronger effect = lower value): 1.01
- normalized growth (S. cerevisiae deletion strains, locus YHR079C, strain IRE1 (second series), stronger effect = lower value): 0.598 (active)
- normalized growth (S. cerevisiae deletion strains, locus YHR094C, strain hxt1, stronger effect = lower value): 0.147 (active)
- normalized growth (S. cerevisiae deletion strains, locus YHR129C, strain ARP1, stronger effect = lower value): 1.01
- normalized growth (S. cerevisiae deletion strains, locus YHR200W, strain rpn10, stronger effect = lower value): 0.124 (active)
- normalized growth (S. cerevisiae deletion strains, locus YIL066C, strain RNR3, stronger effect = lower value): 1.01
- normalized growth (S. cerevisiae deletion strains, locus YIL073C, strain SPO22, stronger effect = lower value): 1
- normalized growth (S. cerevisiae deletion strains, locus YIL125W, strain kgd1, stronger effect = lower value): 0.263 (active)
- normalized growth (S. cerevisiae deletion strains, locus YIR030C, strain dcg1, stronger effect = lower value): 0.317 (active)
- normalized growth (S. cerevisiae deletion strains, locus YJL095W, strain BCK1, stronger effect = lower value): 1.01
- normalized growth (S. cerevisiae deletion strains, locus YJL134W, strain LCB3, stronger effect = lower value): 1
- normalized growth (S. cerevisiae deletion strains, locus YJL168C, strain set2, stronger effect = lower value): 0.206 (active)
- normalized growth (S. cerevisiae deletion strains, locus YJL187C, strain SWE1 (second series), stronger effect = lower value): 1.02
- normalized growth (S. cerevisiae deletion strains, locus YJR043C, strain POL32, stronger effect = lower value): 0.994
- normalized growth (S. cerevisiae deletion strains, locus YJR075W, strain HOC1, stronger effect = lower value): 1
- normalized growth (S. cerevisiae deletion strains, locus YKL009W, strain mrt4, stronger effect = lower value): 0.898
- normalized growth (S. cerevisiae deletion strains, locus YKL068W, stronger effect = lower value): 1
- normalized growth (S. cerevisiae deletion strains, locus YKL085W, strain MDH1 (second series), stronger effect = lower value): 0.211 (active)
- normalized growth (S. cerevisiae deletion strains, locus YKL085W, strain MDH1, stronger effect = lower value): 0.211 (active)
- normalized growth (S. cerevisiae deletion strains, locus YKL190W, strain CNB1, stronger effect = lower value): 1.01
- normalized growth (S. cerevisiae deletion strains, locus YKR001C, strain vps1, stronger effect = lower value): 0.127 (active)
- normalized growth (S. cerevisiae deletion strains, locus YLR039C, strain RIC1, stronger effect = lower value): 1.01
- normalized growth (S. cerevisiae deletion strains, locus YLR058C, strain SHM2, stronger effect = lower value): 1.01
- normalized growth (S. cerevisiae deletion strains, locus YLR102C, strain apc9, stronger effect = lower value): 0.106 (active)
- normalized growth (S. cerevisiae deletion strains, locus YLR262C, strain YPT6, stronger effect = lower value): 1.04
- normalized growth (S. cerevisiae deletion strains, locus YLR268W, strain sec22, stronger effect = lower value): 0.0897 (active)
- normalized growth (S. cerevisiae deletion strains, locus YLR330W, strain CHS5, stronger effect = lower value): 1
- normalized growth (S. cerevisiae deletion strains, locus YLR342W, strain FKS1 (second series), stronger effect = lower value): 0.983
- normalized growth (S. cerevisiae deletion strains, locus YLR371W, strain rom2, stronger effect = lower value): 0.0926 (active)
- normalized growth (S. cerevisiae deletion strains, locus YLR418C, strain cdc73, stronger effect = lower value): 0.104 (active)
- normalized growth (S. cerevisiae deletion strains, locus YML016C, strain PPZ1, stronger effect = lower value): 1
- normalized growth (S. cerevisiae deletion strains, locus YML032C, strain rad52, stronger effect = lower value): 0.853 (active)
- normalized growth (S. cerevisiae deletion strains, locus YML124C, strain tub3, stronger effect = lower value): 0.181 (active)
- normalized growth (S. cerevisiae deletion strains, locus YMR078C, strain ctf18, stronger effect = lower value): 0.231 (active)
- normalized growth (S. cerevisiae deletion strains, locus YMR223W, strain ubp8, stronger effect = lower value): 0.0875 (active)
- normalized growth (S. cerevisiae deletion strains, locus YMR263W, strain SAP30, stronger effect = lower value): 1.02
- normalized growth [2]: 0.961
- normalized growth (S. cerevisiae deletion strains, locus YNL067W, strain RPL9B, stronger effect = lower value): 1.02
- normalized growth (S. cerevisiae deletion strains, locus YNL128W, strain TEP1, stronger effect = lower value): 1.02
- normalized growth [3]: 1.02
- normalized growth (S. cerevisiae deletion strains, locus YNL233W, strain BNI4, stronger effect = lower value): 1.02
- normalized growth (S. cerevisiae deletion strains, locus YNL250W, strain rad50, stronger effect = lower value): 0.725 (active)
- normalized growth (S. cerevisiae deletion strains, locus YNL271C, strain bni1, stronger effect = lower value): 0.351 (active)
- normalized growth (S. cerevisiae deletion strains, locus YNL298W, strain CLA4, stronger effect = lower value): 0.725 (active)
- normalized growth (S. cerevisiae deletion strains, locus YNL307C, strain MCK1, stronger effect = lower value): 0.0671 (active)
- normalized growth (S. cerevisiae deletion strains, locus YNL322C, strain KRE1, stronger effect = lower value): 1.01
- normalized growth (S. cerevisiae deletion strains, locus YNR052C, strain pop2, stronger effect = lower value): 1
- normalized growth (S. cerevisiae deletion strains, locus YOL006C, strain TOP1, stronger effect = lower value): 0.948
- normalized growth (S. cerevisiae deletion strains, locus YOL147C, strain pex11, stronger effect = lower value): 0.838 (active)
- normalized growth (S. cerevisiae deletion strains, locus YOR061W, strain CKA2, stronger effect = lower value): 1
- normalized growth (S. cerevisiae deletion strains, locus YOR069W, strain VPS5, stronger effect = lower value): 1
- normalized growth (S. cerevisiae deletion strains, locus YOR136W, strain idh2, stronger effect = lower value): 0.104 (active)
- normalized growth (S. cerevisiae deletion strains, locus YOR144C, strain elg1, stronger effect = lower value): 0.997
- normalized growth (S. cerevisiae deletion strains, locus YOR184W, strain ser1, stronger effect = lower value): 0.0729 (active)
- normalized growth (S. cerevisiae deletion strains, locus YOR316C, strain cot1, stronger effect = lower value): 0.096 (active)
- normalized growth (S. cerevisiae deletion strains, locus YPL055C, strain LGE1, stronger effect = lower value): 1.02
- normalized growth (S. cerevisiae deletion strains, locus YPL241C, strain CIN2, stronger effect = lower value): 1.01
- normalized growth (S. cerevisiae deletion strains, locus YPR119W, strain clb2, stronger effect = lower value): 0.169 (active)
- normalized growth (S. cerevisiae deletion strains, locus YPR141C, strain kar3, stronger effect = lower value): 1.01
- normalized growth (S. cerevisiae deletion strains, locus YPR163C, strain tif3, stronger effect = lower value): 0.0751 (active)
- normalized growth (S. cerevisiae deletion strains, locus YPR167C, strain met16, stronger effect = lower value): 0.0964 (active)
- normalized growth (S. cerevisiae deletion strains, strain wtn01, stronger effect = lower value): 0.0632 (active)
- normalized growth (S. cerevisiae strains, strain wild type, stronger effect = lower value): 1.01
